Screens: PubChem, several laboratories
Mcl1-Noxa inh: Mcl-1/Noxa binding inhibitors, primary screen, biochemical, TR-FRET, 1536-well. Induced myeloid leukemia cell differentiation protein Mcl-1 (Homo sapiens), Q07820. TR-FRET Mcl-1/Noxa peptide binding, 2 h. inhibition, % at 21.7 µM. hit rate 1.5% among 220,000. AID 1022, 2008;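 active = compounds that cut the protein-peptide binding signal by more than 50% relative to plate controls in a single-dose test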;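 note: His-tagged Mcl-1 with rhodamine Noxa BH3 peptide and terbium anti-His antibody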
Target sequence (Q07820 whole entry, looked up): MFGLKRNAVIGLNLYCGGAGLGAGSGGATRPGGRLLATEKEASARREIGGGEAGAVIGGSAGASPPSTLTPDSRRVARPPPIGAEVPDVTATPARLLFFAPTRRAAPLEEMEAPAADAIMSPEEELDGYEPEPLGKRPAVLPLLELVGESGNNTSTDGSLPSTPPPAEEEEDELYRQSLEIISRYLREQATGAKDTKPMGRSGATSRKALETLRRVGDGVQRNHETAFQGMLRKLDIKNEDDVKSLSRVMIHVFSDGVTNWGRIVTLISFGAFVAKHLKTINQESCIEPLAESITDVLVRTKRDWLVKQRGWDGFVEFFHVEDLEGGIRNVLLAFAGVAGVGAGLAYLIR
TNF necrop inh: inhibitors of TNF-alpha triggered necroptosis, primary screen, cell-based, Jurkat FADD-/-, single concentration; activation (protection from cell death), % at 10 µM; hit rate 0.068% among 220,000; Jurkat FADD-/- TNF necroptosis rescue, ATP luminescence, 24 h; 0 = TNF only, 100 = no-TNF cells;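 active = activation, meaning protection from cell death, of at least 50% relative to plate controls; inactive = activation below 50%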;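 note: necroptosis triggered by 40 ng/mL TNF-alpha added together with compound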
m-calpain inh: inhibitors of pig calpain II, primary screen, biochemical, fluorogenic peptide substrate, 1536-well; inhibition, % at 16 µM; AID 1236, 2008; purified calpain II, 30 min; hit rate 0.37% among 220,000;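 active = inhibition above about 50%, limit read from the data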
Mcl1-Bid inh: Mcl-1/Bid binding inhibitors, primary screen, biochemical, TR-FRET, 1536-well. inhibition, % at 21.7 µM. TR-FRET Mcl-1/Bid-Dy647 peptide binding. AID 1021, 2008. Induced myeloid leukemia cell differentiation protein Mcl-1 (Homo sapiens), Q07820. hit rate 0.97% among 220,000;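 active = compounds that cut the binding signal by more than half at the single screening dose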;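 note: His-tagged Mcl-1 with europium anti-His antibody binding Bid BH3 peptide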
zVAD death inh: inhibitors of zVAD-triggered necroptosis, primary screen, L929 cells | L929 zVAD necroptosis rescue, ATP luminescence, 24 h; with zVAD 60 µM | AID 1377, 2008 | viability rescue, % at 10 µM | hit rate 0.38% among 220,000;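 active = activation, scaled between plate controls, above about 75%, limit read from the data; inactive = activation under that limit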
Bim-Mcl-1: inhibitors of Bim peptide binding to Mcl-1, primary screen, biochemical, bead-based flow cytometry, multiplex. Induced myeloid leukemia cell differentiation protein Mcl-1 (Homo sapiens), Q07820. hit rate 0.1% among 190,000. Bim peptide-Mcl-1 binding. inhibition, % at 10 µM; in the data active = inhibition above about 40%
zVAD death conf: inhibitors of zVAD-triggered necroptosis in L929, confirmation, L929 cells, duplicate runs | L929 zVAD-induced necroptosis rescue, ATP luminescence, 24 h | shares compounds with zVAD death inh | activation (protection from necroptosis), % at 10 µM | hit rate 16% among 760 | AID 463117, 2010;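 active = mean protection from necroptosis of at least 50% over duplicate tests; inactive = mean protection below 50%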
Numbers stand for hits; – = inactive; · = no result shown. In the library only some 2.8% were active in any assay of this set; here they are far more common.

SMILES	Mcl1-Noxa inh	TNF necrop inh	m-calpain inh	Mcl1-Bid inh	zVAD death inh	Bim-Mcl-1	zVAD death conf
CC(=O)Nc1ccc(C(=O)CSc2ncn(-c3ccccc3)n2)cc1	–	–	–	–	80	–	–
CCc1nn2cc(C(=O)c3ccccc3O)cnc2c1-c1ccc(F)cc1	–	–	–	–	–	–	·
O=C(COc1ccccc1)N/N=C/c1ccc([N+](=O)[O-])o1	–	–	–	–	–	–	·
O=C(/C=C/c1ccc(Cl)cc1)Nc1nccs1	–	–	–	–	77	–	–
CCN1CCN(Cc2ccc(NC(=O)c3ccc(C)c(NC(=O)c4csc(-c5ccncc5)n4)c3)cc2C(F)(F)F)CC1	–	–	–	–	84	·	81
O=C(N/N=C\c1cccc(Cl)c1)c1n[nH]c2c1CCCC2	–	–	–	–	83	–	–
COc1ccc(NC(=O)Nc2cccc(C(F)(F)F)c2)cn1	–	–	–	–	77	–	–
O=C(Nc1cnccn1)Nc1ccc(Cl)cc1Cl	–	–	–	–	80	–	–
CN=C1S/C(=C\c2cn(CC(=O)OC)c3ccccc23)C(=O)N1C	–	–	–	–	75	–	–
CCOc1cc(S(=O)(=O)Nc2ccccn2)ccc1F	–	–	–	–	–	50.0	·
CCC(=O)Nc1ccccc1C(=O)OCC(=O)c1cccc2ccccc12	–	–	–	–	–	–	·
COc1ccc(/C=N/Nc2ncc(Br)cn2)c(OC)c1	–	–	–	–	85	–	–
COc1ccccc1CN=Cc1[nH]c2ccc(Br)c(Cl)c2c1O	–	–	–	–	–	–	·
Cn1c(SCC(=O)c2ccccc2)nnc1-c1cccs1	–	–	–	–	–	·	·
CCN1CCN(Cc2ccc(NC(=O)c3ccc(C)c(NC(=O)C[C@@H]4NC(=O)[C@H](Cc5ccccc5)NC4=O)c3)cc2C(F)(F)F)CC1	–	–	–	–	–	·	·
Cc1cc(C)nc(N/N=C/c2cc(Br)ccc2O)n1	–	–	–	–	–	·	·
CCC(C)(C(=O)NC1CCCCC1)N(Cc1ccco1)C(=O)c1ccccn1 (centres undefined)	–	–	–	–	–	–	·
Cc1ccc(N(CC(=O)N/N=C/c2cccnc2)S(=O)(=O)c2ccccc2)cc1	–	–	–	–	–	–	·
CN1CCN(CCCNC(=O)c2cc3c(=O)n(C)c4ccccc4c3s2)CC1	–	–	–	–	77	–	–
C=C(C)CSc1nc2sc3c(c2c(=O)n1C1CCCCC1)CCN(C)C3	–	–	–	–	–	·	·
CCOC(=O)c1cnc(-c2ccccc2)nc1N	–	–	–	–	–	–	·
N#CC(C#N)=C1C=CC=CN1/C(=C\c1ccco1)C(=O)c1ccc(Cl)cc1	–	–	–	–	–	–	·
COc1ccc(-n2nnnc2SCC(=O)NCc2ccco2)cc1OC	–	–	–	–	–	–	·
COc1ccc(NC(=O)NC23CC4(C)CC(C)(CC(C)(C4)C2)C3)cc1	–	–	–	–	76	–	–
O=C(Cn1nnc2ccccc2c1=O)N[C@H](C(=O)O)c1ccccc1	–	–	–	–	–	·	·
COc1ccc(-c2oc3ncnc(NCCCN4CCOCC4)c3c2-c2ccc(OC)cc2)cc1	–	–	–	–	77	–	–
Cc1cc(C)nc(N2CCN(C(=O)CCC(=O)Nc3nnc(C(C)C)s3)CC2)n1	–	–	–	–	76	·	–
CC(OC(=O)c1cc(-c2cccnc2)nc2ccccc12)C(=O)Nc1ccc2ccccc2c1 (centres undefined)	–	–	–	–	–	–	·
Cn1c(C(=O)c2ccccc2[N+](=O)[O-])nc2ccccc21	–	–	–	–	–	–	·
O=Cc1ccc2noc(-c3ccc(F)cc3)c2c1	–	–	–	–	82	–	–
